# Reference: PMC7862700, “An all-to-all approach to the identification of sequence-specific readers for epigenetic DNA modifications on cytosine”
# What was measured:
# Test in all cases: DAPPL (digital affinity profiling via proximity ligation, sequencing); 10 mM Tris-HCl pH 7.5, 50 mM NaCl, 1 mM DTT, 4% glycerol, room temperature, 30 min; GST-TFs on glutathione beads, 16-mer random dsDNA library, 0.1% formaldehyde crosslink after washing; high values mean tight binding
# FEV = molecular target: T1, FEV (Homo sapiens, UniProt Q99581 1-238); details: protein: recombinant; tags: N-terminal GST; dsDNA, one strand shown
# T1 sequence: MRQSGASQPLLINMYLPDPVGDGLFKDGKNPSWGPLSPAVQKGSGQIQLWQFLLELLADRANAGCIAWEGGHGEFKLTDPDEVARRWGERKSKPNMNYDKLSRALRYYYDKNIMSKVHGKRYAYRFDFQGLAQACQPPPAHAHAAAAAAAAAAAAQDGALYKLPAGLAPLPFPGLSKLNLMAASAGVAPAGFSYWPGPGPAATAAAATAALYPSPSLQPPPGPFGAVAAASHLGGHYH
# Outline: (§1)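 Sequencing on an Illumina NextSeq500 followed washing, crosslinking with 0.1% formaldehyde, proximity ligation (BsaI/T4 ligase, 1 h, 37 °C) and PCR amplification of pools that had been incubated for 30 min at room temperature with 200 nmole of a random double-stranded 16-mer DNA library in Tris/NaCl/DTT/glycerol buffer. Each pool held DNA-barcoded human transcription factors, expressed in yeast as GST fusions and captured on glutathione beads, plus a tag-only sample. Binding signal is a hexamer's read frequency for a factor divided by its frequency in the tag-only sample.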
# ETV5 = ETV5 (Homo sapiens, UniProt P41161 1-510); details: protein: recombinant; tags: N-terminal GST; dsDNA, one strand shown
# Sequence of ETV5 (P41161 whole entry): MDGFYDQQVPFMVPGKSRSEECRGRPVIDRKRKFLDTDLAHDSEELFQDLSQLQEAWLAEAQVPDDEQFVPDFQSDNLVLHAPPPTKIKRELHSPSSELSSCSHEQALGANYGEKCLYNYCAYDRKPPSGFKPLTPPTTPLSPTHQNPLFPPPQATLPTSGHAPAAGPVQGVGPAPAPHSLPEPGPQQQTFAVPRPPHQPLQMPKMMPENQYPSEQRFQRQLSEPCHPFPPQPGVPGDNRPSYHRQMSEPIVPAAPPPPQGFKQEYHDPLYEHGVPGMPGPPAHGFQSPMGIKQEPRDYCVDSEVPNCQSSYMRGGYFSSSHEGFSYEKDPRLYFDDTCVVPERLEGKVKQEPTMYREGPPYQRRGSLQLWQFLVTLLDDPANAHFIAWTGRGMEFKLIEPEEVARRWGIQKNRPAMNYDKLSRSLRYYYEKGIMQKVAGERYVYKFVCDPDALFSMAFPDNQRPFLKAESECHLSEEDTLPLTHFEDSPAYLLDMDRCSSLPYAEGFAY
# Outline: as §1
# HSF1 = HSF1 (Homo sapiens, UniProt Q00613 1-529); details: protein: recombinant; tags: N-terminal GST; chain copies: 3; dsDNA, one strand shown
# Sequence of HSF1 (Q00613 whole entry): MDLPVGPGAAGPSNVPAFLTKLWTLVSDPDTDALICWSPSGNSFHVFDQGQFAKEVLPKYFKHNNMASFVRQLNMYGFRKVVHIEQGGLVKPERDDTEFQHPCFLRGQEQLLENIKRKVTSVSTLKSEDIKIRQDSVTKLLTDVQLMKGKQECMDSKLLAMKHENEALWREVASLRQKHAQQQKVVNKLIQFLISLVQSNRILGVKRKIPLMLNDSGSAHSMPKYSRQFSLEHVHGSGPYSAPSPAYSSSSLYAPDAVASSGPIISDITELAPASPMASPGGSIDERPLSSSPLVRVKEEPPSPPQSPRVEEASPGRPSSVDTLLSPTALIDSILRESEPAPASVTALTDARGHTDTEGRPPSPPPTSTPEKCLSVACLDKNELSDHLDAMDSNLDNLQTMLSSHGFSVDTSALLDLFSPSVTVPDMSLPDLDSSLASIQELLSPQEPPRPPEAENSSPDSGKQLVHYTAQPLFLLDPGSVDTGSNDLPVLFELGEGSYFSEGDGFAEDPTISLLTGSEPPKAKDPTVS
# Outline: as §1
# SPIC = molecular target: T2, SPIC (Homo sapiens, UniProt Q8N5J4 1-248); details: protein: recombinant; tags: N-terminal GST; dsDNA, one strand shown
# T2 sequence: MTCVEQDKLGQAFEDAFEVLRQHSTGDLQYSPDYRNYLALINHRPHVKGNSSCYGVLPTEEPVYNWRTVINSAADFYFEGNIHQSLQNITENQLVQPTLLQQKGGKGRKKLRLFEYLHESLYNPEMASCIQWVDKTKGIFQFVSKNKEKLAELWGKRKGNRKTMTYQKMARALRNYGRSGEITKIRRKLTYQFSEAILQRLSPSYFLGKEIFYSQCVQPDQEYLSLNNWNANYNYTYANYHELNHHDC
# Outline: as §1
# ELF4 = ELF4 (Homo sapiens, UniProt Q99607 1-663); details: protein: recombinant; tags: N-terminal GST; dsDNA, one strand shown
# Sequence of ELF4 (Q99607 whole entry): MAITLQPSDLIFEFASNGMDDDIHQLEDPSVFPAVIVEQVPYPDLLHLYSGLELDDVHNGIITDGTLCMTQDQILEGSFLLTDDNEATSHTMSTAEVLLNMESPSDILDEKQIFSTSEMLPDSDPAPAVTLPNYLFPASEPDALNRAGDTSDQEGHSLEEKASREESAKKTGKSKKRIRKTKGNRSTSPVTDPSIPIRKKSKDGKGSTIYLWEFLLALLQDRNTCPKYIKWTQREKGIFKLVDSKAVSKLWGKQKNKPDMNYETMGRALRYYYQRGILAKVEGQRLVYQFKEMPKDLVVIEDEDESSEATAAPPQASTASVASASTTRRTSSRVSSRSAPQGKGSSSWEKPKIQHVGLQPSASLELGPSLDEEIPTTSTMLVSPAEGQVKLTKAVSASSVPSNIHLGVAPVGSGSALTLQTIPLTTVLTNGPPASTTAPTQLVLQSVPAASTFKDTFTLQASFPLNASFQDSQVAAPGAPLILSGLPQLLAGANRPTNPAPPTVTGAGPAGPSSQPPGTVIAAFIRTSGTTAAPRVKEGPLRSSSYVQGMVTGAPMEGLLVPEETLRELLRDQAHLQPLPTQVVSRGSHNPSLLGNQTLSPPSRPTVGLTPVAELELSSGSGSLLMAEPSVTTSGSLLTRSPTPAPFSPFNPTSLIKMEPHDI
# Outline: as §1
# ELK4 = molecular target: T3, ELK4 (Homo sapiens, UniProt P28324-2 1-405); details: protein: recombinant; tags: N-terminal GST; dsDNA, one strand shown
# T3 sequence: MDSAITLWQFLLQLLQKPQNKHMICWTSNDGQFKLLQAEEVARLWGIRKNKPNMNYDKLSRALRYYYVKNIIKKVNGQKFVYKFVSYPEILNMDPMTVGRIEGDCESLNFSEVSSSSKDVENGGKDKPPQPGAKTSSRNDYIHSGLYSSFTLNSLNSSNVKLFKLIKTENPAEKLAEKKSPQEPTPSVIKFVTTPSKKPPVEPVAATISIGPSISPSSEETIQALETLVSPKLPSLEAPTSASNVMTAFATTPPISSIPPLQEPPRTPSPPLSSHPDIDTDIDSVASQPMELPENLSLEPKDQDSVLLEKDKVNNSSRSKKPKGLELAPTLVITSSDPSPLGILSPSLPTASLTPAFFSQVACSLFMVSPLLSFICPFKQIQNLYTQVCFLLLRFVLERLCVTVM
# Outline: as §1
# ETV2 = molecular target: T4, ETV2 (Homo sapiens, UniProt O00321 1-342); details: protein: recombinant; tags: N-terminal GST; dsDNA, one strand shown
# T4 sequence: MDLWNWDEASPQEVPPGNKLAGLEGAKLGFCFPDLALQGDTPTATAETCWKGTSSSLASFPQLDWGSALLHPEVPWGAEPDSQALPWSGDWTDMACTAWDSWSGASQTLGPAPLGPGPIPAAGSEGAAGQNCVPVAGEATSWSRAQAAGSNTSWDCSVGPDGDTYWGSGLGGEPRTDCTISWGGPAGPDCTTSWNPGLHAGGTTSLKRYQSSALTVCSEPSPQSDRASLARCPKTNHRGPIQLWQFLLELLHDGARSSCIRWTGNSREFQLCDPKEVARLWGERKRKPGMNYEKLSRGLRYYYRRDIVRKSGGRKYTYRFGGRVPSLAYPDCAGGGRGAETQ
# Outline: as §1
# ELF3 = molecular target: T5, ELF3 (Homo sapiens, UniProt P78545 1-371); details: protein: recombinant; tags: N-terminal GST; dsDNA, one strand shown
# T5 sequence: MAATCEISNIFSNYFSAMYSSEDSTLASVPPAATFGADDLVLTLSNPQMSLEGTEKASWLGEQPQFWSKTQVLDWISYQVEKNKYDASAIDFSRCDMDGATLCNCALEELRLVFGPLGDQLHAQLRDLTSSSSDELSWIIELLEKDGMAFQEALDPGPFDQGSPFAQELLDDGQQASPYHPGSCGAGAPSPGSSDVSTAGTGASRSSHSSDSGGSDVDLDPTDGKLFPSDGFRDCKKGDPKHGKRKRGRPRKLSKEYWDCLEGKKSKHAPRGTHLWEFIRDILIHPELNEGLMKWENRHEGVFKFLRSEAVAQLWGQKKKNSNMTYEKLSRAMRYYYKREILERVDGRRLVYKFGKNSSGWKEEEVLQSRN
# Outline: as §1
# CRX = CRX (Homo sapiens, UniProt O43186 1-299); details: protein: recombinant; tags: N-terminal GST; dsDNA, one strand shown
# Sequence of CRX (O43186 whole entry): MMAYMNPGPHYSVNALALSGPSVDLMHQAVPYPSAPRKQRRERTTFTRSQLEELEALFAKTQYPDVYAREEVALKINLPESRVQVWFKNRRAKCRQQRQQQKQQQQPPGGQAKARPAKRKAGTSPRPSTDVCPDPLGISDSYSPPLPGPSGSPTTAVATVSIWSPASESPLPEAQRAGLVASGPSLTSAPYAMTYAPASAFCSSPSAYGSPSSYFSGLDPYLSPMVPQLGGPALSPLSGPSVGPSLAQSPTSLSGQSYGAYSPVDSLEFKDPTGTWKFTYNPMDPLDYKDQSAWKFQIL
# Outline: as §1
# ETV1 = ETV1 (Homo sapiens, UniProt P50549 1-477); details: protein: recombinant; tags: N-terminal GST; dsDNA, one strand shown
# Sequence of ETV1 (P50549 whole entry): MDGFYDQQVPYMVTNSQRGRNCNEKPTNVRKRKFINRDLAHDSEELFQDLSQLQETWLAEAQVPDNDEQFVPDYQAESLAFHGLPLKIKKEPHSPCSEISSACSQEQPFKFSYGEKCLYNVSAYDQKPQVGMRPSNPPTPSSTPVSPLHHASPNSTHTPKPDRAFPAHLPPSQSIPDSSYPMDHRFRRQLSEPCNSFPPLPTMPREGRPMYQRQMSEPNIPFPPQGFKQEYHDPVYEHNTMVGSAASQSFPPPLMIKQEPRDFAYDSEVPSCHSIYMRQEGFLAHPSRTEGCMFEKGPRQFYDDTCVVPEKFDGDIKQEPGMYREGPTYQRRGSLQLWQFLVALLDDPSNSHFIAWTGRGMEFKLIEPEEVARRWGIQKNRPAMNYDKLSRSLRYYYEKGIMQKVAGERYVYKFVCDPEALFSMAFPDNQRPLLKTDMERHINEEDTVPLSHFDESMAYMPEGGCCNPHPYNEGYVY
# Outline: as §1
# ERF = molecular target: T6, ERF (Homo sapiens, UniProt P50548 1-548); details: protein: recombinant; tags: N-terminal GST; dsDNA, one strand shown
# T6 sequence: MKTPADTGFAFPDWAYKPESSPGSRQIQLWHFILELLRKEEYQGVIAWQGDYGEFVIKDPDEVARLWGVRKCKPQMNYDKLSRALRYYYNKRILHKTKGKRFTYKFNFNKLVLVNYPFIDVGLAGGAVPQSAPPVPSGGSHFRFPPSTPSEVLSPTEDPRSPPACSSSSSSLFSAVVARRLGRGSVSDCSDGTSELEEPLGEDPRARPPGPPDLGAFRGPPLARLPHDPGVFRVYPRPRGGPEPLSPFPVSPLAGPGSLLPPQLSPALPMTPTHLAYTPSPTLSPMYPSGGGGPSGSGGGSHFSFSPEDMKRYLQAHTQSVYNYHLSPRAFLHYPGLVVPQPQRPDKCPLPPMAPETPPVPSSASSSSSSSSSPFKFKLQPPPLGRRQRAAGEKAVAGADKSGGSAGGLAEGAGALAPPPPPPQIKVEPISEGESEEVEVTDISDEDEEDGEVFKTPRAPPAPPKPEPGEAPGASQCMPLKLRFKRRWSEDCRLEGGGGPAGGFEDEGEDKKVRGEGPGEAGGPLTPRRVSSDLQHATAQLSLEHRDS
# Outline: as §1
# ETV3L = molecular target: T7, ETV3L (Homo sapiens, UniProt Q6ZN32 1-361); details: protein: recombinant; tags: N-terminal GST; dsDNA, one strand shown
# T7 sequence: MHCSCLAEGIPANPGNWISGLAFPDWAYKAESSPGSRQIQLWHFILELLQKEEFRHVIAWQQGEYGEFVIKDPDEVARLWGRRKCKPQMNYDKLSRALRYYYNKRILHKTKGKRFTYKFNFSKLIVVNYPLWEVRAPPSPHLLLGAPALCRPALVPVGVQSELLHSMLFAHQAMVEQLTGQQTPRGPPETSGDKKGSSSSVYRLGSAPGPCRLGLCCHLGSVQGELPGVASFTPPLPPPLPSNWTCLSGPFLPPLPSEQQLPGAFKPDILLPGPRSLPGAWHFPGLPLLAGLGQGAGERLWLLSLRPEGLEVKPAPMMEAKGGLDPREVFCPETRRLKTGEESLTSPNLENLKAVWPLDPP
# Outline: as §1
# ETS2 = molecular target: T8, ETS2 (Homo sapiens, UniProt P15036 1-469); details: protein: recombinant; tags: N-terminal GST; dsDNA, one strand shown
# T8 sequence: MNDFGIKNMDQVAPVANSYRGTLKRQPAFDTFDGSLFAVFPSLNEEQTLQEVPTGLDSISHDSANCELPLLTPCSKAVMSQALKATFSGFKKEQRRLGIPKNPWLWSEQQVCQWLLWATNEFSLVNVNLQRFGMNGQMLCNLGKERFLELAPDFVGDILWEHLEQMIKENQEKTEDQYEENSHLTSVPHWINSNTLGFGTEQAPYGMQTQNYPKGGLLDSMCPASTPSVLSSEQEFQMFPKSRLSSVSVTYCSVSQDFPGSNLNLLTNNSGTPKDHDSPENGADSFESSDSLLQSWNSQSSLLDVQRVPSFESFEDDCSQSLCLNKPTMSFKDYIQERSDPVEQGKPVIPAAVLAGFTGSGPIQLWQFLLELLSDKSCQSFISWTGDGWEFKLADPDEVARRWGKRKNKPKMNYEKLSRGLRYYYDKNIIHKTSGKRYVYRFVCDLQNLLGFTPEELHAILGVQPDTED
# Outline: as §1
# SPDEF = molecular target: T9, SPDEF (Homo sapiens, UniProt O95238 1-335); details: protein: recombinant; tags: N-terminal GST; dsDNA, one strand shown
# T9 sequence: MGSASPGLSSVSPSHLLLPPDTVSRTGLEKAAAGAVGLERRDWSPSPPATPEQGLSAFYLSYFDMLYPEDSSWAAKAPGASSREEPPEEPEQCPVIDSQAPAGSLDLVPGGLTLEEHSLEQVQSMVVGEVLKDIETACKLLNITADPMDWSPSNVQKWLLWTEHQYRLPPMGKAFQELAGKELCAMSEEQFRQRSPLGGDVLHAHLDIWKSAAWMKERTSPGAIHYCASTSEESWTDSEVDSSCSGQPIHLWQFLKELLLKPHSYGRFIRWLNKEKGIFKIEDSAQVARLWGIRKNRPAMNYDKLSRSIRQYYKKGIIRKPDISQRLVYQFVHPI
# Outline: as §1
# ETV7 = molecular target: T10, ETV7 (Homo sapiens, UniProt Q9Y603 1-341); details: protein: recombinant; tags: N-terminal GST; dsDNA, one strand shown
# T10 sequence: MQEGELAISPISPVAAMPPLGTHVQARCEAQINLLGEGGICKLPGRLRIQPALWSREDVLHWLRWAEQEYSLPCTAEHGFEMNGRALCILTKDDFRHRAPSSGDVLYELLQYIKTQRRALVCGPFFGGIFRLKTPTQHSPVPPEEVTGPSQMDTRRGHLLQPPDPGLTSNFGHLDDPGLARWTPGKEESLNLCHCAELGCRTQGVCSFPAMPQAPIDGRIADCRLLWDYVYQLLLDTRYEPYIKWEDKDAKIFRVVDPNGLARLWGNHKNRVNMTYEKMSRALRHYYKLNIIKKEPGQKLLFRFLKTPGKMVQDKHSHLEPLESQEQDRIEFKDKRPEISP
# Outline: as §1
# ELF5 = molecular target: T11, ELF5 (Homo sapiens, UniProt Q9UKW6-2 1-255); details: protein: recombinant; tags: N-terminal GST; dsDNA, one strand shown
# T11 sequence: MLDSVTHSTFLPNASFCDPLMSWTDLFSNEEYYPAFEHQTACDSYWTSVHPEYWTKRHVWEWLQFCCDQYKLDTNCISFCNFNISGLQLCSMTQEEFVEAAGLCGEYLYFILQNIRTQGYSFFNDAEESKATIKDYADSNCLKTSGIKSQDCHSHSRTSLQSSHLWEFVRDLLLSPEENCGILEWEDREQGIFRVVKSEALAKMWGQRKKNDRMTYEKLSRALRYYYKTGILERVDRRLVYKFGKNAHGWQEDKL
# Outline: as §1
# ETV3 = molecular target: T12, ETV3 (Homo sapiens, UniProt P41162-2 1-143); details: protein: recombinant; tags: N-terminal GST; dsDNA, one strand shown
# T12 sequence: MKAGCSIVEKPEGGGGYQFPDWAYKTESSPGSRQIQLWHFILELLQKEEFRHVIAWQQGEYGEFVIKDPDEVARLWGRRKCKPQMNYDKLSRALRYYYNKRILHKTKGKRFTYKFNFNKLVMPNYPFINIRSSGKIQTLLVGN
# Outline: as §1
# ETV6 = ETV6 (Homo sapiens, UniProt P41212 1-452); details: protein: recombinant; tags: N-terminal GST; dsDNA, one strand shown
# Sequence of ETV6 (P41212 whole entry): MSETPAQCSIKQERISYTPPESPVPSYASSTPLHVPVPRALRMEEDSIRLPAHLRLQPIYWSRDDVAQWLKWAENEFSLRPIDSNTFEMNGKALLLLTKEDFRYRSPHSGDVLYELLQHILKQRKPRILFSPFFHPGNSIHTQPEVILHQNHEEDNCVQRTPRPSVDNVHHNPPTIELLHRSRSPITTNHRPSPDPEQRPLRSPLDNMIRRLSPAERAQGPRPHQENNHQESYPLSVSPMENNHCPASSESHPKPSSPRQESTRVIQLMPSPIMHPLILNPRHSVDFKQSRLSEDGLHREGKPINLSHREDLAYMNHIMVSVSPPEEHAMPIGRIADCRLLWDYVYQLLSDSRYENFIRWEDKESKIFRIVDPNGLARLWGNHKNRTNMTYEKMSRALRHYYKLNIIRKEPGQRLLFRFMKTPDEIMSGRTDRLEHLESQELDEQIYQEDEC
# Outline: as §1
sequence,measurement,setting,value
TTTAAT,binding signal,FEV,"1.26 fold enrichment (6-mer frequency, TF over GST control)"
same,binding signal,ETV5,"1.32 fold enrichment (6-mer frequency, TF over GST control)"
same,binding signal,HSF1,"2.06 fold enrichment (6-mer frequency, TF over GST control)"
same,binding signal,SPIC,"1.25 fold enrichment (6-mer frequency, TF over GST control)"
same,binding signal,ELF4,"1.32 fold enrichment (6-mer frequency, TF over GST control)"
same,binding signal,ELK4,"1.35 fold enrichment (6-mer frequency, TF over GST control)"
same,binding signal,ETV2,"1.06 fold enrichment (6-mer frequency, TF over GST control)"
same,binding signal,ELF3,"1.3 fold enrichment (6-mer frequency, TF over GST control)"
same,binding signal,CRX,"3.28 fold enrichment (6-mer frequency, TF over GST control)"
same,binding signal,ETV1,"1.34 fold enrichment (6-mer frequency, TF over GST control)"
same,binding signal,ERF,"1.33 fold enrichment (6-mer frequency, TF over GST control)"
same,binding signal,ETV3L,"1.37 fold enrichment (6-mer frequency, TF over GST control)"
same,binding signal,ETS2,"1.37 fold enrichment (6-mer frequency, TF over GST control)"
same,binding signal,SPDEF,"1.17 fold enrichment (6-mer frequency, TF over GST control)"
same,binding signal,ETV7,"1.46 fold enrichment (6-mer frequency, TF over GST control)"
same,binding signal,ELF5,"1.28 fold enrichment (6-mer frequency, TF over GST control)"
same,binding signal,ETV3,"1.21 fold enrichment (6-mer frequency, TF over GST control)"
same,binding signal,ETV6,"1.28 fold enrichment (6-mer frequency, TF over GST control)"
